Composite z-score and z-score data for five molecules are collected here from PubChem BioAssay.

Active and inactive are the calls of the source.

Experiment [1] can be described thus: binders of probe aFSTL3 on microarray, primary screen, stem cell growth factor project, biochemical, small-molecule microarray, fluorescence 635/667 (AID 1064).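 Further: measures binding of the biotinylated anti-FSTL3 antibody to printed compounds.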 The note with it: higher = more signal.
Experiment [2] is described as follows: binders from COS7 lysate, DM2A8 probe, primary screen, torsin A project, cell lysate, small-molecule microarray, fluorescence 635/667 (AID 1065). The note with it: higher = more signal, COS7 lysate expressing mutant human TOR1A.
The nature of experiment [3]: binders of probe aFGF2 on microarray, primary screen, stem cell growth factor project, biochemical, small-molecule microarray, fluorescence 635/667 (AID 1067).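 Further: measures binding of biotinylated aFGF2 protein to printed compounds on slides; z-score merges feature fluorescence and signal-to-noise across triplicate slides.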 The conditions noted are these: higher = more signal.
A short description of experiment [4]: binders of probe aFGF10 on microarray, primary screen, stem cell growth factor project, biochemical, small-molecule microarray, fluorescence 635/667 (AID 1071).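 Further: score merges 667 nm spot intensity and signal to noise from triplicate slides.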 The note with it: higher = more signal.
The target in experiment [5] is Neurogenic locus notch homolog protein 2 (Homo sapiens) (UniProt Q04721). Nature of the experiment: Notch2 binders on small-molecule microarrays, primary screen, biochemical, small-molecule microarray, 635 nm fluorescence, stem cell growth factors (AID 1073). The conditions noted are these: Notch2 binding, higher = more signal.
The target in experiment [6] is Pro-neuregulin-1, membrane-bound isoform (Homo sapiens) (UniProt Q02297). Briefly: NRG1 binders on small-molecule microarrays, primary screen, psychiatric disease protein project, biochemical, small-molecule microarray, fluorescence 635/667 (AID 1075).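 Further: score combines 667 nm spot fluorescence with signal to noise.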 The note with it: NRG1 binding, 635 nm fluorescence, higher = more signal.
The subject of experiment [7] is Neuregulin-1 EGF-like domain. Briefly: binders of neuregulin-1 EGF-like domain, primary screen, biochemical, small-molecule microarray, 635 nm fluorescence (AID 1081).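 Further: binding of the protein to compounds printed on small-molecule microarray slides.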 The conditions noted are these: small-molecule microarray binding, higher = more signal.
Experiment [8] is described as follows: FRG1 promoter luciferase signal modulators, primary screen, FRG1 inhibition for FSHD, cell-based, C2C12 myotubes, firefly/Renilla luciferase, luminescence (AID 1084). The conditions noted are these: higher = more signal, called active from +8 up or from −8 down.
Experiment [9] can be described thus: binders of probe aFST on microarray, primary screen, stem cell growth factor project, biochemical, small-molecule microarray, fluorescence 635/667 (AID 1086).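 Further: score merges 667 nm fluorescence with signal-to-noise of each printed compound spot.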 The note with it: higher = more signal.
The nature of experiment [10]: binders of probe aHhip on microarray, primary screen, stem cell growth factor project, biochemical, small-molecule microarray, fluorescence 635/667 (AID 1087).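 Further: score merges spot fluorescence at 667nm with spot signal to noise ratio.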 The conditions noted are these: higher = more signal.
Experiment [11] deals with PRMT1 (protein arginine N-methyltransferase 1). Nature of the experiment: PRMT1 binders on small-molecule microarrays, primary screen, biochemical, small-molecule microarray, 635 nm fluorescence (AID 1088).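 Further: binding of Prmt1 protein to compounds spotted on small-molecule microarray slides.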 The note with it: small-molecule microarray binding, higher = more signal.
A short description of experiment [12]: yeast growth modulation, basal conditions, primary screen, YJM789 clinical isolate, OD600, 24 h (AID 1089).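 Further: growth of clinical yeast isolate S. cerevisiae YJM 789 seeded 1000 cells per well; test concentration not given here.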 The conditions noted are these: S. cerevisiae YJM789 growth, higher = more signal, called active from +8 up or from −8 down.
The nature of experiment [13]: fission yeast growth modulation, primary screen, strain 972, OD600, 24 h, no modulator (AID 1090).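 Further: basal condition with compound alone and no growth modifier present; test concentration not given here.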 The conditions noted are these: S. pombe 972 growth, higher = more signal, called active from +8 up or from −8 down.
A short description of experiment [14]: S. cerevisiae growth modulation with rapamycin, primary screen, strain BY4716, OD600, 96 h (AID 1091). Further: test concentration not given here. The conditions noted are these: higher = more signal, called active from +8 up or from −8 down.
For experiment [15], the target named is Torsin-1A-interacting protein 2 (Homo sapiens) (UniProt Q8NFQ8). Briefly: LULL1 binders on small-molecule microarray, primary screen, cell lysate, human LULL1 lysate, 635/667 nm fluorescence (AID 1092).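 Further: score merges per-feature 667 nm fluorescence with signal-to-noise.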 The note with it: hLULL1 lysate binding, 635 nm fluorescence, higher = more signal.
The nature of experiment [16]: E. coli growth modulation, two-sided OD650, primary screen, E. coli filamentation project, strain DRC41, 24 h (AID 1093).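 Further: MC1000 strain lacking acrAB efflux and sulA so SOS filamentation is blocked; test concentration not given here.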 The note with it: OD650, 24 h, higher = more signal, called active from +8 up or from −8 down.
Experiment [17] in a line: small-molecule microarray binders of probe aLefty2, primary screen, biochemical, biotinylated probe, 635/667 nm fluorescence (AID 1094).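 Further: score merges spot fluorescence near 667 nm with spot signal-to-noise ratio.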 The note with it: higher = more signal.
In experiment [18] the test system is Noggin (protein binding on small-molecule microarray). Briefly: Noggin binders on small-molecule microarray, primary screen, biochemical, 635/667 nm fluorescence (AID 1095).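 Further: score merges 667 nm feature fluorescence with signal to noise over triplicate slides.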 The conditions noted are these: 635 nm fluorescence, higher = more signal.
In experiment [19] the target is Neurogenic locus notch homolog protein 3 (Homo sapiens) (UniProt Q9UM47). Nature of the experiment: NOTCH3 binders on small-molecule microarray, primary screen, biochemical, 635/667 nm fluorescence (AID 1096). The note with it: NOTCH3 binding, 635 nm fluorescence, higher = more signal.
A short description of experiment [20]: small-molecule microarray binders of probe aEGFR, primary screen, biochemical, biotinylated probe, 635/667 nm fluorescence (AID 1097).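 Further: probe is a biotinylated anti-EGFR antibody binding compounds printed on slides; score combines fluorescence near 667 nm and signal to noise of each spot.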 The conditions noted are these: higher = more signal.

Neurogenic locus notch homolog protein 2 (Homo sapiens), sequence (Q04721 whole entry, looked up, canonical isoform): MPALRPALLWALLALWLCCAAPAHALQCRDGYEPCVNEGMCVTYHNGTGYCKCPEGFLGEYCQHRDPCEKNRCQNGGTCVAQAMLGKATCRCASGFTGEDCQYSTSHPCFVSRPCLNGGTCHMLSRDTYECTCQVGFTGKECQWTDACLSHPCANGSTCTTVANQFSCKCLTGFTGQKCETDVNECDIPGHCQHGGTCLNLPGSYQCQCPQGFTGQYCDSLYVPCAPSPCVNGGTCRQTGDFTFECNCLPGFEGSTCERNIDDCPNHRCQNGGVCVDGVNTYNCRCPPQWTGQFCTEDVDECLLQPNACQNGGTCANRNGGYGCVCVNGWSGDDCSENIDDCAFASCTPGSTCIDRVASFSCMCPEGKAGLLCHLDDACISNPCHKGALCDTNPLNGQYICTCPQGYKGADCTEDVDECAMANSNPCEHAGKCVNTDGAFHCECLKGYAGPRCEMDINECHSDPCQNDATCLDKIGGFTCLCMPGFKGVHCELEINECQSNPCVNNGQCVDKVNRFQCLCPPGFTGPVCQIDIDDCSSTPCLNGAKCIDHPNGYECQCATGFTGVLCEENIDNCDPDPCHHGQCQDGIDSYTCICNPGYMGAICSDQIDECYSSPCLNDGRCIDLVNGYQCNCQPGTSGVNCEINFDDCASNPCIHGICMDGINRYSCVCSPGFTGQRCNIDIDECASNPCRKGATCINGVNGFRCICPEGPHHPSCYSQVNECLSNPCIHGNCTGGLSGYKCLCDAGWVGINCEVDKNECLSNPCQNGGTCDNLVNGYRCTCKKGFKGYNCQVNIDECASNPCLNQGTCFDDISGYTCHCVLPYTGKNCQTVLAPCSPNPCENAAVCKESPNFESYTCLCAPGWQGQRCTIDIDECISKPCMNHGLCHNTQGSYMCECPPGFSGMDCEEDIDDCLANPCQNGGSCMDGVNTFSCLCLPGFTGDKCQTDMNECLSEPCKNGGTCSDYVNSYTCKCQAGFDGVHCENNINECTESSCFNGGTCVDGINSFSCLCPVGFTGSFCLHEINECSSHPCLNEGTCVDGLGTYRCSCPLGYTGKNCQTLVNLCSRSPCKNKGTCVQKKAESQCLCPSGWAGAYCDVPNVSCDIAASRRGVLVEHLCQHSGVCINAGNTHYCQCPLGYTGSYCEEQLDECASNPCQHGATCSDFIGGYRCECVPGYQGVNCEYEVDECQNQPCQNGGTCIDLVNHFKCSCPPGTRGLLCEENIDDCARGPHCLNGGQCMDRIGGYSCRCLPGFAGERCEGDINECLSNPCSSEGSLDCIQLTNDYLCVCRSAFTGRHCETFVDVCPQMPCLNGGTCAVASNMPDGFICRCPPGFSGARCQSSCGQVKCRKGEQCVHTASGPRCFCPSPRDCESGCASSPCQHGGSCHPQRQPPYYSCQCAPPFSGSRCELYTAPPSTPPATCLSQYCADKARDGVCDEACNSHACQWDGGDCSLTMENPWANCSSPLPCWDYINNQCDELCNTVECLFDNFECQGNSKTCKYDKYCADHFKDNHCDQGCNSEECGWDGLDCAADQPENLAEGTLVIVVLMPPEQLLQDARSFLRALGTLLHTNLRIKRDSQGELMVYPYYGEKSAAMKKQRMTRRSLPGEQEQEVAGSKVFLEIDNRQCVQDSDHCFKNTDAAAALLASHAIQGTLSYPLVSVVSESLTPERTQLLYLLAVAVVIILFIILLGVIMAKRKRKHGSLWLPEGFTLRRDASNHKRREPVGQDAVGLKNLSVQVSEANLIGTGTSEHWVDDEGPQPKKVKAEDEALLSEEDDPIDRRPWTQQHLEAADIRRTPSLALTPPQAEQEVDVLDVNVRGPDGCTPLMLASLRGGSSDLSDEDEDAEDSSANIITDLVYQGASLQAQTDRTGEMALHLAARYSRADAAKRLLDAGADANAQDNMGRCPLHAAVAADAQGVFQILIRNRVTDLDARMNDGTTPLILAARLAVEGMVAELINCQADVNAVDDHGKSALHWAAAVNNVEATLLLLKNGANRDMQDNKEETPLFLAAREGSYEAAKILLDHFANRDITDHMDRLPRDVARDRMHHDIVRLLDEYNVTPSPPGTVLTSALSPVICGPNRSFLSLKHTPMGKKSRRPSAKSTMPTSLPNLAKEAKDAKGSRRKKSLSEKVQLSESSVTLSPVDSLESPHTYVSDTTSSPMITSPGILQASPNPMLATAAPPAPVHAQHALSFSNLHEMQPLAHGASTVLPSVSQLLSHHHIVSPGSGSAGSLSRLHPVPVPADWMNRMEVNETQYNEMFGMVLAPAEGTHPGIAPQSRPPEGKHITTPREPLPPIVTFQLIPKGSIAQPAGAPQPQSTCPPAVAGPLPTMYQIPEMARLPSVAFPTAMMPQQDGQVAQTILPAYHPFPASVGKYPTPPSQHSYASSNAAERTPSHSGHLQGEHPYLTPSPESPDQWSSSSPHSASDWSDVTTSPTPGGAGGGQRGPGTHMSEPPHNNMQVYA
Pro-neuregulin-1, membrane-bound isoform (Homo sapiens), sequence (Q02297 whole entry, looked up, the tested form may be a part, canonical isoform): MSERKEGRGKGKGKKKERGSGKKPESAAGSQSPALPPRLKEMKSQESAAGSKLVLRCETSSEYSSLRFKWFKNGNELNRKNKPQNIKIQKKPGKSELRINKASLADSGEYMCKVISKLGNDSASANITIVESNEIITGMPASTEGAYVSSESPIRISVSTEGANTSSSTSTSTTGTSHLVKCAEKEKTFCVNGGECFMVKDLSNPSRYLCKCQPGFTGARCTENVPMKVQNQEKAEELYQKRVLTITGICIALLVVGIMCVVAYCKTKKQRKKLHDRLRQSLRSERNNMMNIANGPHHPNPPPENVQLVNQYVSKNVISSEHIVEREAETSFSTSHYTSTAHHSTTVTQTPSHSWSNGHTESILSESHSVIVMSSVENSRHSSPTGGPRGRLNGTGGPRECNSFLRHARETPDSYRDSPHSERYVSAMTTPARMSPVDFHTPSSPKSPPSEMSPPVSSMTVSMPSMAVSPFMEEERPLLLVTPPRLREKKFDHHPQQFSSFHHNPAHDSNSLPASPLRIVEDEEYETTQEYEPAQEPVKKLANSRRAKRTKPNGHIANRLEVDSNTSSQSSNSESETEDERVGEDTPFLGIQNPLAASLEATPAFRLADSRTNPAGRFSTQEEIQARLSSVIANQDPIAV
Torsin-1A-interacting protein 2 (Homo sapiens), sequence (Q8NFQ8 whole entry, looked up): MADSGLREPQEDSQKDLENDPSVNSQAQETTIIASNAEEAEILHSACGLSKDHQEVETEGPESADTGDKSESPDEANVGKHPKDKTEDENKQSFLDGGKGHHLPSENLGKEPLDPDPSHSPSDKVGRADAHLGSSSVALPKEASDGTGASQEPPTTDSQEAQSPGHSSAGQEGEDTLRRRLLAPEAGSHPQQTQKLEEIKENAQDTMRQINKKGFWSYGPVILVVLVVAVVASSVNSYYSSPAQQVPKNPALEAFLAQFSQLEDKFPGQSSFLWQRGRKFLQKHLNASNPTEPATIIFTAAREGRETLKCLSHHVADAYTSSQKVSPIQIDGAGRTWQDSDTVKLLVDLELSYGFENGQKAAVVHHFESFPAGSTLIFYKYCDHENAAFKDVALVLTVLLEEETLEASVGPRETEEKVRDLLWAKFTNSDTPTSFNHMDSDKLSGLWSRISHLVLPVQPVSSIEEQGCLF

As to `COC(=O)[C@@]1(Cc2ccccc2)[C@H]2c3cc(C(=O)N(C)C)n(Cc4ccccn4)c3C[C@H]2CN1C(=O)c1ccccc1`, the composite z-score in experiment [1] was determined as 0.907; in experiment [2], 1.6; in [3] it was 0.305; in experiment [4], 0.76; in experiment [5] it was 1.15; in [6], 2.33. Also, the composite z-score in experiment [7] amounted to 1.31; in experiment [9], 1.27; in [10], 0.0302; in experiment [11] it was 0.664; in experiment [15] it was 3.68; in [17] it was 0.506. The figures for the composite z-score in experiment [18], in experiment [19] and in experiment [20] were -0.793, 1.11 and 0.309, respectively. Besides, the z-score is 1.01 (inactive) in experiment [8]; 0.249 (inactive) in [12]; 0.87 (inactive) in [13]; 0.963 (inactive) in experiment [14]; -0.537 (inactive) in [16].
As for `COC(=O)c1ccc(OC)c(/C=C\CC(CCc2ccccc2)OC(=O)c2ccncc2)c1` (stereo not given), the composite z-score in experiment [1] is 0.233; in [2] it was 0.767; in [3] it was -0.22; in experiment [4] it was -0.293; in experiment [5], -0.714; in [6], -0.0697. Besides, the composite z-score is 0.0883 in experiment [7]; -0.432 in [9]; -0.146 in [10]; -0.0105 in [11]; 0.673 in [15]; 0.0224 in experiment [17]. In addition, the composite z-score in experiment [18] was 1.88; in experiment [19], -0.169; in experiment [20] it was -0.195. In addition, the z-score in experiment [8] is -2.63 (inactive); in experiment [12], -0.272 (inactive); in experiment [13] it was -1.34 (inactive); in experiment [14], 3.39 (inactive); in experiment [16] it was 0.162 (inactive).
For `CCCC[C@H]1OB(O)C[C@H]2C1=C(COc1ccccc1)Cn1c(=O)n(-c3ccccc3)c(=O)n12`, the composite z-score is -0.211 in [1]; 0.556 in experiment [2]; -0.145 in [3]; 0.279 in experiment [4]; 0.403 in [5]; 1.01 in experiment [6]. Further, the composite z-score in experiment [7] is 0.77; in experiment [9], 0.415; in experiment [10], -0.164; in experiment [11], 0.905; in experiment [15], 2.24; in experiment [17] it was -0.116. Further, the composite z-score is 0.836 in experiment [18], 0.733 in [19] and -0.0947 in experiment [20]. Moreover, the z-score is -0.971 (inactive) in experiment [8]; 0.54 (inactive) in experiment [12]; -4.94 (inactive) in experiment [13]; 0.59 (inactive) in experiment [14]; -0.298 (inactive) in experiment [16].
`CC(C)C[C@@H]1NC(=O)[C@@H]2C[C@H](C(=O)NCc3ccc(F)cc3)[C@H](c3ccc(O)cc3)N2C1=O`: the composite z-score in experiment [1] was 0.454; in experiment [2], 0.0392; in experiment [3], -0.017; in experiment [4], 0.0187; in experiment [5], 0.245; in experiment [6], 0.346. Moreover, the composite z-score was 1.16 in [7]; -0.512 in experiment [9]; -0.201 in experiment [10]; 1.43 in experiment [11]; 2.96 in experiment [15]; 0.0137 in experiment [17]. The composite z-score is 0.479 in experiment [18], 0.365 in [19] and -0.178 in experiment [20]. For the same molecule, the z-score in experiment [8] is -0.331 (inactive); in experiment [12], -0.472 (inactive); in experiment [13], -0.352 (inactive); in experiment [14], -0.427 (inactive); in [16], 0.549 (inactive).
Consider `C=CCOC(=O)[C@@H]1[C@H]2C(=O)O[C@H](c3ccccc3)[C@H](c3ccccc3)N2[C@H](c2ccc(OCCOC(=O)[C@H]3C[C@H]4C(=O)N[C@@H](Cc5ccccc5)C(=O)N4[C@H]3c3cccc(OCCO)c3)cc2)[C@@]12C(=O)Nc1ccc(I)cc12`, for which the composite z-score was 0.014 in experiment [1]; 0.548 in experiment [2]; -0.0512 in [3]; 0.957 in experiment [4]; 1.09 in [5]; 0.0935 in experiment [6]. The composite z-score in experiment [7] is 1.31; in experiment [9] it was 0.56; in experiment [10] it was -0.186; in experiment [11], 1.53; in experiment [15], 1.93; in experiment [17], -0.193. Further, the composite z-score in [18] came to 1.59; in experiment [19] it was 1.03; in [20], 0.276. The z-score in experiment [8] was 2.41 (inactive); in experiment [12] it was 2.59 (inactive); in experiment [13] it was -2.26 (inactive); in [14], 0.874 (inactive); in [16] it was -1.07 (inactive).
